Laboratory results: PubChem BioAssay
The source made the active and inactive calls.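 How the source made its calls, unless noted: active means visually confirmed hit in the image check and inhibition above 20%; inconclusive means visually confirmed hit but inhibition not above 20%; inactive means no visual hit in the image check.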

Experiments:
[1] = inhibitors of TNFa-induced NFkB p65 translocation, primary screen, imaging, HUVEC, MLSMR starter and 10KST1 sets (AID 438;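 active means inhibition above 20% together with a positive visual image hit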;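 further: compound added about 3h40 before a 20 min TNFalpha stimulation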;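 on inhibition: signal is the nuclear over cytoplasmic p65 intensity ratio per well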); conditions: HUVEC TNFa-induced p65 nuclear translocation; cell count: measured here: nuclei count (cytotoxicity indicator), at 2.08 µM unless noted; inhibition: at 2 µM, stronger effect = higher value unless noted
[2] = inhibitors of E-selectin induction by TNFa, primary screen, imaging, HUVEC, immunofluorescence, MLSMR starter and 10KST1 sets (AID 487); conditions: HUVEC TNFalpha-induced E-selectin immunofluorescence imaging, at 2 µM; inhibition: stronger effect = higher value; nuclei count: measured here: cell number, toxicity;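 on inhibition: signal is fraction of cell area covered by stained E-selectin grains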;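 on nuclei count: 100% = median nuclei count of all wells on the same plate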
[3] = DUSP6 inhibitors restoring Erk phosphorylation by chemical complementation, primary imaging in DUSP6-transfected HeLa (AID 609;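 active means compounds giving at least 50% inhibition in the cell-based MKP-3 phosphatase rescue imaging test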;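 on inhibition: phospho-Erk level distribution per well compared with pooled transfected vehicle control wells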); conditions: HeLa MKP-3 transfected, phospho-Erk imaging KS statistic, at 10 µM
[4] = molecular target: Dual specificity protein phosphatase 6 (Homo sapiens) (UniProt Q16828); assay: as above; conditions: HeLa MKP-3 transfected, phospho-Erk imaging KS statistic, at 10 µM, stronger effect = higher value
[5] = molecular target: Voltage-gated potassium channel subunit beta-2 (Rattus norvegicus) (UniProt P62483); assay: KvBeta enzyme negative modulators, primary screen, biochemical, NADPH fluorescence (AID 622;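 active means fluorescence slope higher than the sample average by over 3 SD, cut at about -0.22 in these data, passing the limit was not always enough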;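 further: slope of raw intensity against log time taken from 70 to 1610 s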); conditions: recombinant KvBeta, 4-cyanobenzaldehyde reduction, at 10 µM, stronger effect = higher value
[6] = molecular target: Voltage-gated potassium channel subunit beta-2 (Rattus norvegicus) (UniProt P62483); assay: KvBeta positive modulators, primary screen, biochemical, NADPH fluorescence (AID 623;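 active means NADPH fluorescence slope more negative than the mean of all samples by about 3 SD, 99.7% confidence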;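 further: fluorescence intensity change per second fitted from 20 to 320 s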); conditions: Recombinant KvBeta, NADPH fluorescence decrease slope, 10 min; at 10 µM; stronger effect = lower value
[7] = molecular target: Muscarinic acetylcholine receptor M4 (Homo sapiens) (UniProt P08173); assay: compounds altering M4/GIRK thallium flux, either direction, primary screen, M4 allosteric agonist project, cell-based, HEK293 M4/GIRK, BTC-AM (AID 625;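 active means fluorescence slope after compound addition differing from the mean of all tested samples at 99.7% confidence, mostly higher but some lower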;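 further: thallium influx through GIRK channels coupled to M4 in HEK293 cells with BTC-AM dye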); conditions: at 10 µM, actives lie on both sides
[8] = inhibitors of larval lipid processing in zebrafish, primary screen, whole organism, PED6 fluorescence, gall bladder and intestine (AID 686;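 active means a full or partial loss of lipid-probe fluorescence in the fish gall bladder, intestine or both, judged by eye; inactive means no fluorescence loss, or compound toxic to the fish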;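 further: larvae 5 to 7 days old with five fish per well; signal comes from phospholipase A2 cleavage of quenched PED6 carried via bile; overnight exposure to compound and PED6 before scoring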); conditions: Zebrafish larvae PED6 lipid processing, fluorescence scoring
[9] = inhibitors of Chlamydomonas gravitaxis, primary screen, whole organism, Chlamydomonas reinhardtii, WT vs cilia-less mutant, absorbance, 96-well (AID 463189;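 active means inhibition at or above 50% relative to wild type and mutant plate controls; inactive means inhibition below 50%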;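 further: 0% = wild type cc124 cells in DMSO and 100% = ciliumless bld1 mutant cells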); conditions: OD600 absorbance, 2 days, at 10 µM, stronger effect = higher value
[10] = measured here: cell density z-score
[11] = measured here: nuclear c-Myc green intensity z-score
[12] = measured here: nuclear pErk red intensity z-score, stronger effect = higher value

Dual specificity protein phosphatase 6 (Homo sapiens), sequence (Q16828 whole entry, looked up): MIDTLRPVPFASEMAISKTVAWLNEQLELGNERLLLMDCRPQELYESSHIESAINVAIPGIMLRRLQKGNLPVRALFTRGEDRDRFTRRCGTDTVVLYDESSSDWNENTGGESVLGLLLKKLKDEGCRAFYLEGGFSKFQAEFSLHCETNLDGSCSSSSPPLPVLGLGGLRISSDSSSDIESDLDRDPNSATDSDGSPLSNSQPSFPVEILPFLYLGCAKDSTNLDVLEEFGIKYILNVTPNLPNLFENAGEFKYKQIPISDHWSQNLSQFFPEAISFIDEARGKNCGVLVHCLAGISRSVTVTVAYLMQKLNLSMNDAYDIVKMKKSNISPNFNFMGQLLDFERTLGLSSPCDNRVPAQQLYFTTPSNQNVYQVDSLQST
Voltage-gated potassium channel subunit beta-2 (Rattus norvegicus), sequence (P62483 whole entry, looked up): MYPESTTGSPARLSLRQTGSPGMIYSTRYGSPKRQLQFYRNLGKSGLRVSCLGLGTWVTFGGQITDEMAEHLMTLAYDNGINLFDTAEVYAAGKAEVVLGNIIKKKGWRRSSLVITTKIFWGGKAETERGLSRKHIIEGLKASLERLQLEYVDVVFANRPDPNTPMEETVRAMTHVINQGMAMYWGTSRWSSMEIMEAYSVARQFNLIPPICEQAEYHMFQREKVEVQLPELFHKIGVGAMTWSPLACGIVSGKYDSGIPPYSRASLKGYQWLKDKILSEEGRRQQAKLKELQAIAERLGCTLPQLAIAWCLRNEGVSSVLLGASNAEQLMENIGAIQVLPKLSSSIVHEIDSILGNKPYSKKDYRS
Muscarinic acetylcholine receptor M4 (Homo sapiens), sequence (P08173 whole entry, looked up): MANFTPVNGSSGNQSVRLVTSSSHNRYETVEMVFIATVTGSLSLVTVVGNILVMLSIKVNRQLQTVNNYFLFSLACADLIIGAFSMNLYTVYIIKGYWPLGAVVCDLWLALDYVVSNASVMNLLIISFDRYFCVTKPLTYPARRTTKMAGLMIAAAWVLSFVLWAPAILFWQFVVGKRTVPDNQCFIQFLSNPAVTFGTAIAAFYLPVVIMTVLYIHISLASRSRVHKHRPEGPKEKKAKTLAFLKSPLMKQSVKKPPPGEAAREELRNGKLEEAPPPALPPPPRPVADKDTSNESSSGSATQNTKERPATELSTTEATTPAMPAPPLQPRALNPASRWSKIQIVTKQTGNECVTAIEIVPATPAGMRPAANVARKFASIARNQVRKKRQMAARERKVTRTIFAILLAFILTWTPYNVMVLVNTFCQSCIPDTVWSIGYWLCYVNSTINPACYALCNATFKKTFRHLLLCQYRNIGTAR

Row | SMILES | cell count [1] | inhibition [1] | inhibition [2] | nuclei count [2] [%] | z-score [3, 10] | z-score [3, 11] | z-score [3, 12] | inhibition [4] | fluorescence slope [5] | NADPH fluorescence slope [6] | fluorescence slope [7] | outcome [8] | inhibition [9]
1 | Cn1c(O)c(C=NCCCNC2CCCCC2)c(=O)n(C)c1=O | 420 | 1.2% (inactive) | -81.5% (inactive) | 131 | 0.261 | -0.315 | -0.515 | 26.5% (inactive) | -0.469 (inactive) | -0.000127 (inactive) | 0.00413 (inactive) | inactive | -2.14% (inactive)
2 | CC1(C)NCCN2C(=O)CSC21 (stereo not drawn) | 652 | -12.6% (inactive) | -216% (inactive) | 158 | 0.771 | 0.411 | 0.0731 | 4.72% (inactive) | -0.493 (inactive) | -5.8e-05 (inactive) | 0.00571 (inactive) | inactive | 9.56% (inactive)
3 | COc1ccccc1-n1c(O)c(C=NCCCn2ccnc2)c(=O)[nH]c1=O | 752 | 3.4% (inactive) | -23.3% (inactive) | 150 | -0.173 | -0.884 | 0.0227 | 7.83% (inactive) | -0.426 (inactive) | -4.1e-05 (inactive) | 0.00527 (inactive) | inactive | 5.72% (inactive)
4 | CCOC(=O)C1=C(C)OC(N)=C(C(=O)OCC)[C@@]12C(=O)N(CC(N)=O)c1ccccc12 | 465 | -6.3% (inactive) | -219% (inactive) | 186 | -0.479 | -0.527 | -0.153 | -0.624% (inactive) | -0.445 (inactive) | -5.7e-05 (inactive) | 0.00512 (inactive) | inactive | 5.83% (inactive)
5 | CC1CN=C(Nc2ccc(N(C)C)cc2)S1 (stereo not drawn) | 666 | 0.8% (inactive) | -22.4% (inactive) | 136 | -0.332 | 0.426 | -0.395 | 3.49% (inactive) | -0.464 (inactive) | -5.1e-05 (inactive) | 0.00379 (inactive) | inactive | 9.45% (inactive)
6 | Cc1c(N=Cc2c(O)n(Cc3ccco3)c(=O)[nH]c2=O)c(=O)n(-c2ccccc2)n1C | 591 | -1.8% (inactive) | -156% (inactive) | 133 | 0.39 | 0.06 | -0.372 | 11.4% (inactive) | -0.492 (inactive) | -0.000124 (inactive) | 0.00411 (inactive) | inactive | 11.7% (inactive)
